MITF inh = inhibitors of human MITF; inhibition, % at 2.6 µM; AlphaScreen MITF homodimerization, bead proximity signal; 650,000 compounds, 0.91% hits; O75030; in the data active means inhibition above about 50%;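 further: 0% = vehicle wells with protein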
FBW7 activator = activators of human E3 ligase FBW7; AlphaScreen FBW7–phospho-cyclin E peptide binding, activator screen; normalized activity (activation), % at 26.1 µM; 650,000 compounds, 0.13% hits; Q969H0; in the data active means normalized activity above about 1.9%;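 further: purified mutant Fbw7 with reduced substrate affinity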
Target sequence (Q969H0 whole entry, looked up): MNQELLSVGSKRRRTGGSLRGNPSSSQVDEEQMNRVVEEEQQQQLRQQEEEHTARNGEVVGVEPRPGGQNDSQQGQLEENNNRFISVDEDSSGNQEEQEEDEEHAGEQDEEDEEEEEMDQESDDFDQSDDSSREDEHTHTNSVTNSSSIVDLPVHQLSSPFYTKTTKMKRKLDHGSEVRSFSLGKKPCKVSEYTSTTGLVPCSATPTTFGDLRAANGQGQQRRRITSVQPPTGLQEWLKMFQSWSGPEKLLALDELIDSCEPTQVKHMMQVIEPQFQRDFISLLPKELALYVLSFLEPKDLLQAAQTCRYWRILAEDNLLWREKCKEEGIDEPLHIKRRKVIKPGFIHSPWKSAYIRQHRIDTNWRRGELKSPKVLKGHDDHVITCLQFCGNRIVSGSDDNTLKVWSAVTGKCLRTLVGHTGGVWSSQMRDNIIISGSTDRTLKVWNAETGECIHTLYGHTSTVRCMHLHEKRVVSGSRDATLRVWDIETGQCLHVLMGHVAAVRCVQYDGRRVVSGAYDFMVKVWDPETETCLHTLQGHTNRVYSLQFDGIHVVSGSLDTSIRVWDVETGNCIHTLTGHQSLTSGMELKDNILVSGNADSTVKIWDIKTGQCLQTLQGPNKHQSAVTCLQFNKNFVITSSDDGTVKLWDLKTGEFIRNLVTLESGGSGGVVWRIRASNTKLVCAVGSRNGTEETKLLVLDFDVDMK
GPR151 ag = activators of human GPR151; activation, % at 11.2 µM; 650,000 compounds, 1% hits; PathHunter beta-arrestin GPR151 cells, luminescence; Q8TDV0; in the data active means activation above about 4.9%;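 further: 0% = median of compound wells and 100% = cells with positive control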
TEAD-YAP inh = TEAD-YAP interaction inhibition. HEK-TIYL cells, TEAD-Gal4/YAP UAS-luciferase luminescence. inhibition, % at 9.12 µM. AID 1259422. 640,000 compounds, 1.4% hits; in the data active means inhibition above about 32%;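 further: 0% = median of test compound wells and 100% = reference inhibitor wells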
GPR151 confirm = confirmation of human GPR151 activators. AID 1508609. 6,700 tested, under 10 active. activation, % at 11.2 µM. GPR151 PathHunter beta-arrestin cells, luminescence, 90 min; % of EA-reagent control over plate median. shares compounds with GPR151 ag;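 active means mean percent activation across replicates above the confirmation screen cutoff of 4.91%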
GPR119 ag = counter-screen for GPR151 activators: effect on human GPR119; AID 1508611; activation, % at 11.2 µM; 6,700 compounds, 0.3% hits; shares compounds with GPR151 ag; GPR119 PathHunter beta-arrestin cells, luminescence, 90 min; 0 = compound-well median, 100 = enzyme-acceptor control;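 active means mean percent activation in the counterscreen above 29.09%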;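 further: counterscreen on off-target GPR119 to flag nonselective hits from the GPR151 activator screen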
Starred values were filed as active, the others as inactive; / = no result shown. This is a sample that favours compounds with a hit; in the whole collection about 3.5% have one here.

SMILES | MITF inh | FBW7 activator | GPR151 ag | TEAD-YAP inh | GPR151 confirm | GPR119 ag
CCN(CC)c1ccc(/C=N/NC(=O)c2cc(Cl)ccc2O)c(O)c1 | 0 | 0 | -1 | -5 | / | /
COc1ccc(C(=O)N2CCN(S(=O)(=O)c3cc4c5c(c3)CCC(=O)N5CCC4)CC2)cc1 | 2 | 0 | 5.7* | 7 | 0 | 0
CCCS(=O)(=O)N1CC(=O)N(c2ccccc2OC)C(C)(C(=O)NC2CCCC2)C1 (stereo not given) | 4 | 0 | 6.0* | -2 | 0 | -11
O=c1c2nnn(-c3cccc(Cl)c3)c2ncn1Cc1ccccc1F | 5 | 0 | 4 | -5 | / | /
O=C(O)CSc1nc2ccccc2n1CCOc1ccccc1 | -2 | 0 | 6.4* | 5 | 0 | 3
CCOC(=O)c1[nH]c(C)c(C(=O)NCCCN2CCCC2)c1C | 5 | 0 | 0 | -1 | / | /
C=CCOc1ccc(C2/C(=C(/O)c3ccc(OCC)c(C)c3)C(=O)C(=O)N2Cc2cccnc2)cc1 (stereo not given) | -19 | 0 | 6.6* | 3 | 0 | -17
COc1ccccc1CNC(=O)c1ncoc1-c1ccccc1C(F)(F)F | -2 | 0 | -1 | -3 | / | /
O=C(CSc1nc2cc(C(=O)NCc3cccc(Cl)c3)ccc2c(=O)n1C1CCCCC1)NC1CCCC1 | -5 | 0 | 0 | 4 | / | /
COc1ccc(CCNc2nc(NCCCN3CCCC3=O)nc3c2ncn3C(C)C)cc1 | 4 | 0 | 2 | 7 | / | /
Cc1nnc(N/N=C/c2ccc(Br)cc2)[nH]c1=O | 9 | 1 | 1 | 6 | / | /
COc1ccc(C2=CC(c3cc(OC)ccc3OC)n3nnnc3N2)cc1 (stereo not given) | 4 | 0 | 0 | -4 | / | /
O=C1CN(c2ccc(S(=O)(=O)N3CCC(Cc4ccccc4)CC3)cn2)CCN1 | -1 | 0 | 7.3* | -4 | 1 | 7
N[n+]1cnn(CC(=O)c2ccc(Cl)cc2Cl)c1 | -16 | 0 | 1 | 3 | / | /
COCC(=O)N/N=C(\C)CC(=O)Nc1cc(OC)c(Cl)cc1OC | 8 | 0 | 3 | 1 | / | /
CCOC(=O)CSc1nc2ccccc2c(=O)n1Cc1ccccc1OC | 7 | 0 | 5.2* | 6 | 0 | 1
Cc1ccc(C(=O)NC(=S)NNc2nc3ccccc3[nH]2)cc1 | 15 | 0 | 5.3* | -5 | 2 | 8
NC(=O)COc1ccc(/C=N/NC(=O)c2ccc(CN3CCOCC3)cc2)cc1 | 6 | 0 | 5.7* | 2 | 0 | 6
COc1ccccc1NC(=O)CN(c1ccccc1OC)S(C)(=O)=O | 0 | 0 | -1 | 5 | / | /
COc1cc2c(N3C(=O)CCC3=O)c3c(=O)oc(C)cn3c2cc1OC | -4 | 0 | 9.1* | 6 | 0 | 1
COc1ccccc1-c1cc(C(=O)Nc2sc3c(c2C(N)=O)CCC(C)C3)no1 (stereo not given) | 3 | 0 | -1 | 8 | / | /
CC(NC(=O)CCn1c(=O)[nH]c2ccsc2c1=O)C12CC3CC(CC(C3)C1)C2 (stereo not given) | 2 | 0 | 12* | 6 | 0 | 13
COc1ccc(-c2noc(N3CCC(C(=O)NC(C)CCc4ccccc4)CC3)n2)cc1 (stereo not given) | -13 | 0 | 5.1* | -11 | -1 | -8
COc1cc2[nH]c(=O)n(CCCC(=O)NCc3ccccc3Cl)c(=O)c2cc1OC | 0 | 0 | 6.8* | -12 | 1 | 4
Cc1ccc(C)n1-c1ccc(Cl)c(C(=O)O)c1 | 1 | -1 | 0 | 0 | / | /
SMILES | MITF inh | FBW7 activator | GPR151 ag | TEAD-YAP inh | GPR151 confirm | GPR119 ag
CCOc1ccc(NC(=O)CC2Sc3ccc(C(F)(F)F)cc3NC2=O)c([N+](=O)[O-])c1 (stereo not given) | 9 | 0 | 5.0* | -2 | 0 | 8
C/C(=N\NC(=O)c1cc(-c2ccccc2Cl)n[nH]1)c1ccc(O)cc1 | 2 | 0 | -1 | 17 | / | /
COC(=O)COc1ccc(S(=O)(=O)Nc2ccc(NC(C)=O)cc2)cc1C | 6 | 0 | 6.2* | 2 | 1 | -10
COCCCNC(=O)c1ccc(C)c(Cl)c1 | 11 | 1 | 1 | -2 | / | /
COc1ccc(OC)c(C(=O)N2CCC(c3nc4ccccc4[nH]3)CC2)c1 | -14 | 0 | 0 | 3 | / | /
N#CC1=C(N)Oc2c(ccc3cccnc23)C1c1ccc(Br)cc1 (stereo not given) | 12 | -1 | -1 | 17 | / | /
CCOc1cc(C#N)ccc1OCC(=O)NC(C)c1ccccc1 (stereo not given) | 6 | 0 | 13* | 2 | 0 | 5
Cc1ccc(F)c(CN2CCN3C(=O)[C@@H]4CCCN4C(=O)[C@H]3C2)c1 | 16 | 1 | -1 | -1 | / | /
CSc1cccc(NS(=O)(=O)c2ccc3c(c2)OCCN3C)c1 | 1 | 0 | 5.0* | 19 | 0 | 6
CC(C)CCNC(=O)c1cc(=O)[nH]c2ccc(Br)cc12 | 4 | 0 | 0 | 2 | / | /
COc1ccc(CCNc2nc(Nc3ccc(-n4ccnc4)cc3)ncc2C)cc1 | 7 | 1 | 4.9* | 18 | 0 | -8
O=C1CCCN1CCCNc1nccc(NC2CC2)n1 | -11 | 0 | 5.5* | -10 | 0 | -4
O=C(NCCO)c1cc(NC2CCN(Cc3ccccc3)CC2)nc2ccccc12 | 26 | 0 | 2 | -7 | / | /
CCC(=O)Nc1nnc(SCC(=O)Nc2ccc(Cl)c(Cl)c2)s1 | 3 | 0 | 8.9* | 3 | 0 | 6
Cc1cccc(-n2nnnc2C(c2ccccc2)N2CCOCC2)c1 (stereo not given) | 6 | 0 | 8.5* | 12 | 1 | 11
Cc1cc(NC(=O)C(=O)NC(C)C)ccc1Br | 21 | 0 | 6.4* | -60 | -1 | -8
Cc1cc(Nc2ccc(N3CCOCC3)cc2)nc(Nc2ccc(-n3ccnc3)cc2)n1 | 4 | 0 | 8.9* | 99* | 3 | 63*
CC1(C)CC(=O)C2=C(C1)Nc1ccccc1NC2c1cccc(F)c1 (stereo not given) | 4 | 0 | -1 | 11 | / | /
O=c1c2cnn(CCO)c2ncn1Cc1c(F)cccc1Cl | -13 | 0 | 6.6* | -1 | 0 | 5

Bioassay records (PubChem BioAssay)
